This passage reports growth results from PubChem BioAssay (NCI).

Structures are written as SMILES. Compounds without any hit were thinned out: in the full panel of roughly 83,000, 20% have a hit.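 Each cell line was grown in a 96-well plate and treated with one concentration of compound for 48 hours. Values below 10 were considered active.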 Values without a mark were called inactive. Activity calls are given as the source filed them.

For the assay, the system named is HOP-62 NSCLC. Put plainly: NCI-60 one-dose screen, 48 h (100 = growth as untreated, 0 = no growth, -100 = all killed). As to conditions: 10 µM unless noted. On the procedure:
Growth inhibition of the HOP-62 human Non-Small Cell Lung tumor cell line is measured as a screen for anti-cancer activity. Cells are grown in 96 well plates and exposed to the test compound for 48 hours. Compounds are tested at a single concentration, which is 10^-5 M for most compounds. The reported endpoint is percent growth (GI% or GIPRCNT), where numbers from 0 - 100% represent growth inhibition, and numbers from -100% - 0 represent cell death. For example, a value of 40 represents 60% growth inhibition. A value of 0 means no net growth occurred over the course of the experiment. A value of -40 indicates 40% of cells at the beginning of the experiment died by the end of the experiment. A value of -100 means all cells are dead at the end of the experiment.
NCI-60 Human Tumor Cell Lines Screen was performed using the standard one-dose NCI protocol, which is described in more detail at https://dtp.cancer.gov/discovery_development/nci-60/default.htm.
Compounds with GIPRCNT values below 10 were considered active. Activity score was based on GIPRCNT using the following formula: […]
Score is 0 for GIPRCNT values of 100 or above, 50 for GIPRCNT values of 0, and 100 for GIPRCNT values of -100.
`Oc1cccc2oc(=S)[nH]c12`: the growth was 104%.

For `Cc1cccc(C)c1NCc1nc(-c2ccccc2)n[nH]1`, the growth is 100%.

Regarding `O=C(Nc1ccc(/C=C2\SC(=O)N(Cc3ccc(OC(F)(F)F)cc3)C2=O)cc1)c1ccc(Cl)c([N+](=O)[O-])c1`, the growth was 57.8%.

On to `COCCNC1=C(Cl)C(=O)c2ccccc2C1=O`, for which the growth is 117%.

Consider `Cc1nnc2nc(N)[nH]n2c1=O`, for which the growth is 109%.

In the case of `COc1ccc(-c2nc3ncccn3c2-c2nc3ccc(Br)cc3[nH]2)cc1`, the growth was 99.3%.

Take `c1ccc2c(-c3nc(-c4c[nH]c5ncccc45)cs3)c[nH]c2c1`: the growth was 83.2%.

For the molecule `O=C(O[C@@H]1Cc2c(O)cc(O)cc2O[C@@H]1c1cc(O)c(O)c(O)c1)c1cc(O)c2c(c1)OCO2`, the growth is 98.5%.

Turning to `O=C(CCCCCn1c2ccccc2c2c3c(c4c5ccccc5[nH]c4c21)C(=O)N(O)C3=O)N1CCOCC1`, the growth is 11.6%.

As to `O=S(=O)(NCCNc1cc(-c2cn(-c3ccccc3)nc2-c2cccc(O)c2)ccn1)c1ccc(Br)cc1`, the growth is 40.4%.

As to `CN1CCN(c2ccc3nc(-c4[nH]ncc4Nc4ncnc5c4OCCCN5)[nH]c3c2)CC1`, the growth was -48.4% (active).

As for `O=[N+]([O-])c1ccc(/C=N\Nc2ccccc2)cc1`, the growth was 95.2%.

`CCOC(=O)C/C(=C\c1ccccc1)C(C)=O`: the growth is 73.4%.

`NNC(=O)c1nc2ccccc2[nH]1`: the growth was 97.4%.

For `Fc1ccc(Nc2ccc3c(OCCCN4CCOCC4)cccc3n2)cc1F`, the growth is 89.6%.

As to `Cn1cc(-c2csc(-c3c[nH]c4ccccc34)n2)c2cccnc21`, the growth was 45.5%.

With `C=C(C)[C@@H]1CC[C@]2(/C=N/Nc3ccncc3)CC[C@]3(C)[C@H](CC[C@@H]4[C@@]5(C)CCCNC(C)(C)[C@@H]5CC[C@]43C)[C@@H]12`, the growth was 94.7%.

On to `COC(=O)[C@]12CC[C@@H](C)[C@H](C)[C@@H]1C1=CC[C@@H]3[C@@]4(C)C[C@@H](OC(C)=O)[C@H](O)[C@@](C)(CO)[C@@H]4[C@H](O)C[C@@]3(C)[C@]1(C)CC2`, for which the growth was -89.8% (active).

`COc1ccc2c(c1)c(-c1nc(-c3cn(C)c4ncccc34)cs1)cn2CCCN1CCCCC1`: the growth was 74.9%.

As for `NC(=O)NCC1CCCCC1`, the growth was 112%.

For the molecule `C=C(C)[C@@H]1CC[C@]2(C)[C@H](CC=C3[C@@H]4CC(C)(C)CC[C@]4(C=O)CC[C@]32C)[C@@]1(C)CCCN`, the growth is 88.9%.

For the molecule `Cn1c(=O)c2c(ncn2CC(=O)Nc2ccc(S(N)(=O)=O)cc2)n(C)c1=O`, the growth was 94.8%.

For the molecule `C=CC(=O)N[C@H](Cc1ccc(-c2cc(Cl)cc(Cl)c2)cc1)[C@H](O)[C@@H](O)C(=O)O`, the growth was 87.3%.

Take `Cc1ccc(-c2nn(Cc3cn(-c4cc(C)nc5ccccc45)nn3)c3ncnc(N)c23)cc1`: the growth is 60.4%.

For the molecule `Oc1ccc(CCC2CCCC(CCc3ccc(OCCF)cc3)N2)cc1` (stereo not given), the growth was 95.6%.

Consider `Cc1ccsc1-c1ccc2c(c1)COC2(CCCN(C)C)c1ccc(F)cc1` (stereo not given), for which the growth is 69.4%.

Take `COc1ccc(C(=O)c2cc(OC)c(OC)c(OC)c2)cc1/C=C/C(=O)c1cc(OC)c(OC)c(OC)c1`: the growth is 117%.

For `[B-][N+](CC)(CC)c1ccccc1`, the growth is 101%.

`CCCCCCCC(=O)SCC/C=C/[C@@H]1CC(=O)NCc2cccc(n2)CN(Cc2ccc3ccccc3c2)CC(=O)N[C@@H](C(C)C)C(=O)O1`: the growth is 24%.

For `Nc1nc(N)c2nc3c(nc2n1)CCCCCCCCCC3`, the growth is 58.1%.

With `c1ccc(-c2nc(Nc3ccc(-c4nc5ccccc5[nH]4)cc3)nc(N3CCOCC3)n2)cc1`, the growth is -64.5% (active).

With `Cc1cc2nc3c4cc(N)ccc4n(CCN(C)C)c3nc2cc1C`, the growth was 19%.

For the molecule `CCN1CCN(C(=O)[C@@]2(C)CC[C@]3(C)CC[C@]4(C)C(=CC(=O)[C@@H]5[C@@]6(C)CC[C@H](OC7C[C@@H](O)[C@@H](O)C(C)O7)C(C)(C)[C@@H]6CC[C@]54C)[C@@H]3C2)CC1` (stereo not given in full), the growth was 26.9%.

For `CC1(C)C(=O)CC[C@]2(C)[C@H]3C(=O)C=C4[C@@H]5C[C@@](C)(C(=O)NCCNCCN)CC[C@]5(C)CC[C@@]4(C)[C@]3(C)CC[C@@H]12`, the growth is 94.1%.

With `O=C(O)/C(=C/c1ccc(O)cc1)c1ccccc1`, the growth is 88.8%.

Turning to `COC(=O)[C@]12CC[C@@H](C(=O)/C=C/c3cccnc3)[C@@H]1[C@H]1CC[C@@H]3[C@@]4(C)C/C(=C/c5cccnc5)C(=O)C(C)(C)[C@@H]4CC[C@@]3(C)[C@]1(C)CC2`, the growth was -85.6% (active).

In the case of `O=C1C(=O)N(CCCCn2cc(-c3ccccc3)nn2)c2ccccc21`, the growth was 106%.

With `O=C(NC1=CC(=O)c2ccccc2C1=O)c1ccccc1`, the growth was 49.7%.

In the case of `COc1ccc(-c2nc(Nc3ccc(-c4nc5ccccc5[nH]4)cc3)nc(N3CCOCC3)n2)cc1`, the growth is -27.3% (active).

For the molecule `C=C1C(=O)O[C@H]2[C@H]1CC/C(COC(=O)NCc1cc3ccccc3[nH]1)=C\CC[C@@]1(C)O[C@@H]21`, the growth was 58.3%.
